# Results from PubChem BioAssay (NCATS).
# Records with an inconclusive call do not appear. The source made the active and inactive calls. Calls follow the shape of the dose curve; as a rule, active = well fitted inhibition curve with a large enough effect; inconclusive = small, poorly fitted or top-dose-only effect; inactive = no such curve, though single readings can be large or run the other way.
# Assay: qHTS Screen of the MIPE 4.0 Collection Against Ewings Sarcoma (TC32) (AID 1259256); also: nearly all actives have a fitted effect of over 45% in size
# Details: TC32 Ewing sarcoma viability, CellTiter-Glo, 48 h; series mostly up to 45.8 µM
# How it was run: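 Measured: ATP luminescence (CellTiter-Glo) 10 min after reagent addition, following 48 h drug treatment. Relative luciferase units converted to percent activity, with no-cell wells as full and DMSO wells as zero inhibition.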
# Potency is read from the fitted curve at half-maximal effect.
row,SMILES,Potency
1,O=C1NC(=O)C(=Cc2ccc(-c3ccc(F)cc3O)o2)S1,23.5 µM (active)
2,COc1cc2nccc(Oc3ccc(NC(=O)Nc4ccc(F)cc4F)c(F)c3)c2cc1OC,6.62 µM (active)
3,CCC(=O)OCC(=O)[C@@]1(OC(=O)CC)[C@@H](C)C[C@@H]2[C@H]3CCC4=CC(=O)C=C[C@]4(C)[C@@]3(F)[C@@H](O)C[C@@]21C,inactive
4,CC(C)(O)CC(=O)NCCn1ccc2ncnc(Nc3ccc(Oc4cccc(C(F)(F)F)c4)c(Cl)c3)c21,26.4 µM (active)
5,C[C@H]1COC2=C1C(=O)C(=O)c1c2ccc2c1CCCC2(C)C,23.5 µM (active)
6,Cn1cnc(-c2cc3nccc(Oc4ccc(NC(=S)NC(=O)Cc5ccccc5)cc4F)c3s2)c1,18.7 µM (active)
7,Cc1c(-c2cccc3c(CCCOc4cccc5ccccc45)c(C(=O)O)n(Cc4cccnc4)c23)c(COc2ccc(N3CCN([S+](=O)([O-])N(C)C)CC3)cc2)nn1C,18.7 µM (active)
8,N[C@@H](CC(=O)N1CCn2c(nnc2C(F)(F)F)C1)Cc1cc(F)c(F)cc1F,23.5 µM (active)
9,CN(C(Cc1ccc(OS(=O)(=O)c2cccc3cnccc23)cc1)C(=O)N1CCN(c2ccccc2)CC1)S(=O)(=O)c1cccc2cnccc12 (configuration not stated),16.6 µM (active)
10,COc1cc(C=CC(=O)O)ccc1O,inactive
11,CCN(CC)CCCCNc1nc2cc(Cl)c(Cl)cc2nc1-c1ccc(-c2cccs2)s1,18.7 µM (active)
12,CC[C@]1(O)C[C@H]2CN(CCC3=c4ccccc4=N[C]3[C@@](C(=O)OC)(c3cc4c(cc3OC)N(C)[C@H]3[C@@](O)(C(N)=O)[C@H](O)[C@]5(CC)C=CCN6CC[C@]43[C@@H]65)C2)C1,inactive
13,CNC(=O)[C@H](CC1=CN=C2C=CCC=C12)NC(=O)[C@@H](CC(=O)NO)CC(C)C,inactive
14,CN1CCN(c2cccc(Nc3nc4c(-c5ccc(S(C)(=O)=O)cc5)cccn4n3)c2)CC1,2.35 µM (active)
15,COc1nccc(-c2c(-c3ccc(F)cc3)ncn2C2CCNCC2)n1,16.6 µM (active)
16,C[C@@H](O[C@H]1OCCN(Cc2n[nH]c(=O)[nH]2)[C@@H]1c1ccc(F)cc1)c1cc(C(F)(F)F)cc(C(F)(F)F)c1,16.6 µM (active)
17,O=C1NC(=O)C(c2cnc3ccccn23)=C1c1cn2c3c(cccc13)CN(C(=O)N1CCOCC1)CC2,16.6 µM (active)
